Test [1] can be described thus: Cell Viability - HepG2 (AID 433; calls by dose curve;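 also: potency is read from the fitted curve at half-maximal effect; cells exposed to compound for 40 hours; potency for ATP loss meaning cytotoxicity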). Particulars: qHTS. Put shortly:
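Read-out is luciferase-based quantitation of cellular ATP as a measure of viable HepG2 cells after 40 h treatment at 37 °C. Signal decrease is scaled between DMSO-only and 100 uM tamoxifen controls, with AC50 fitted by the Hill equation.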

Test [2] is described as follows: MultiTox-Fluor Cytotoxicity Assay - LYMP1-001 - Dead Cells (AID 946).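 Also: 0% = DMSO and 100% = tetraoctylammonium bromide.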 Particulars: LYMP1-001 lymphoblastoid cells, dead-cell protease fluorescence; series mostly up to 92.2 µM. Put shortly: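 AC50 from Hill fit of concentration-response; data normalized to DMSO (basal) and 15 uM tetraoctylammonium bromide (100%). LYMP1-001 lymphoblastoid cells, 2500/well, 16 hr compound at 37 C; dead-cell protease fluorescence, Ex/Em 485/520.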

Test [3] in a line: Cell Viability - LYMP2-013 (AID 970).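 Also: cells exposed to compound for 24 h at 37 °C; nearly all actives have a fitted effect of over 55% in size.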 Also: potency is read from the fitted curve at half-maximal effect. The settings on record: LYMP2-013 lymphoblastoid cells viability; series mostly up to 92.2 µM. The method in brief:
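Cytotoxicity is scored as a concentration-dependent drop in intracellular ATP in human lymphoblastoid cells after 24 hr compound exposure at 37 C. ATP is quantified by luciferase luminescence, and AC50 values come from Hill-equation modeling.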

The target of test [4] is Voltage-gated inwardly rectifying potassium channel KCNH2 (Homo sapiens) (UniProt Q12809). Briefly: qHTS Assay for Small Molecule Inhibitors of the Human hERG Channel Activity (AID 588834).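 Also: potency is read from the fitted curve at half-maximal effect; lower thallium flux fluorescence means stronger hERG block; nearly all actives have a fitted effect of over 50% in size.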 Particulars: U2OS BacMam hERG, FluxOR thallium flux fluorescence; series mostly up to 92.2 µM. The method in brief:
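Step 1: BacMam hERG transduction of U2OS, 4 hrs RT. Step 2: overnight 37 °C, plate 2000 cells/well, 4 hr. Step 3: FluxOR load, compound 10 min, stimulate, read fluorescence.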

The target in test [5] is Nuclear receptor ROR-gamma (Homo sapiens) (UniProt P51449). Briefly: qHTS assay for small molecule antagonists of the retinoid-related orphan receptor gamma (ROR-gamma) signaling pathway (AID 651802). Also: potency is read from the fitted curve at half-maximal effect; nearly all actives have a fitted effect of over 60% in size. The settings on record: ROR-gamma antagonist cell reporter assay; series mostly up to 92.2 µM. Put shortly:
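Steps: cells dispensed; compound or DMSO transferred by pin tool; doxycycline added to induce the ROR response element-driven luciferase; plates held 16hr at 37C; ONE-Glo added and luminescence measured.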

A short description of test [6]: qHTS assay for small molecule antagonists of the retinoid-related orphan receptor gamma (ROR-gamma) signaling pathway - cell viability counter screen (AID 720652; active = well fitted curve in the direction sought with a large enough effect in the repeat runs; an effect the other way counts as inactive or inconclusive;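 also: potency is read from the fitted curve at half-maximal effect; compound exposure lasted 16 hr before ATP read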). Particulars: RORgamma reporter cell line viability counter screen; series mostly up to 92.2 µM. Put shortly:
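Steps: seed CHO cells bearing TET-inducible ROR and ROR response element-luciferase; rest 5 hr at 37 C; add compound, then doxycycline; incubate 16 hr; add CellTiter-Glo and read luminescence as ATP-based viability.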

Test [7] in a line: qHTS assay for cell viability of the p53RE-bla HCT-116 cell line (AID 743292). Also: nearly all actives have a fitted effect of over 55% in size. Also: potency is read from the fitted curve at half-maximal effect. The settings on record: p53RE-bla HCT-116 viability, ATP luminescence, 16 h; series mostly up to 95 µM. The method in brief:
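ATP-based luminescence, 16 h compound exposure at 37 C, p53RE-bla HCT-116 cells at 4,000/well.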

The nature of test [8]: qHTS assay for cell viability of HEK293 cells (AID 743288). Also: nearly all actives have a fitted effect of over 50% in size. Also: potency is read from the fitted curve at half-maximal effect. As to max response: % is scaled to controls: 0 for no effect and ±100 for the full control effect. The settings on record: ATP luminescence (CellTiter-Glo), 18 h; max response: stronger effect = lower value. The method in brief:
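Viable-cell counts were inferred from luciferase-based ATP content in HEK293 cells seeded at 2,000/well, pre-incubated ≥5 h, then dosed with DMSO-solubilised compounds for 18 h at 37 C.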

The nature of test [9]: Cellular Toxicity (caspase-3) SK-N-SH (AID 661).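 Also: cells exposed to compound for 16 hours; 0% = DMSO basal and 100% = 10 µM staurosporine.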 The settings on record: SK-N-SH caspase-3 activation, qHTS, DMSO as zero, staurosporine as full; series mostly up to 91.7 µM. Put shortly: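 Cells were seeded and incubated 5 hr at 37 °C, dosed with compound over a concentration range for 16 hr, then given Caspase-Glo 3/7 reagent for 1 hr at room temperature before luminescence reading.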

Test [10] is described as follows: Cellular Toxicity (caspase-3) H-4-II-E (AID 663).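 Also: cells exposed to compound for 16 hr before readout.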 The settings on record: H-4-II-E rat hepatoma, scaled: DMSO 0%, 100 µM tamoxifen 100%; at 92.2 µM (top of the series). The method in brief: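 Caspase 3/7 activation measured in H-4-II-E cells in complete culture medium after 16 hr treatment at 37 °C, using luciferase-coupled substrate readout; AC50 values come from Hill-equation fits of normalized concentration-response data.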

The nature of test [11]: MultiTox-Fluor Cytotoxicity Assay - LYMP1-002 - Dead Cells (AID 960). Also: nearly all actives have a fitted effect of over 60% in size. Also: potency is read from the fitted curve at half-maximal effect. Particulars: LYMP1-002 lymphoblastoid cells, dead-cell protease fluorescence; series mostly up to 46.1 µM. Put shortly:
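Cells were plated, rested 5 hr, then treated with compound dilution series for 16 hr at 37 C. After adding substrate reagent and 60 min at room temperature, dead-cell protease fluorescence gave concentration-response curves fitted by the Hill equation.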

Test [12] in a line: Cell Viability - LYMP2-002 (AID 977).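 Also: compound exposure lasted 24 h at 37 °C.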 Also: potency is read from the fitted curve at half-maximal effect. The settings on record: LYMP2-002 lymphoblastoid cell viability, qHTS; series mostly up to 92.2 µM. The method in brief:
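In this qHTS viability screen, 2500 human lymphoblastoid cells per well receive compound for 24 hr at 37 C, and luciferase-based ATP luminescence gives the viability signal. Tetraoctylammonium bromide serves as positive control.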

The nature of test [13]: Cell Viability - LYMP2-006 (AID 978).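 Also: cells exposed to compound for 24 hours; nearly all actives have a fitted effect of over 60% in size.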 Also: potency is read from the fitted curve at half-maximal effect. Particulars: LYMP2-006 lymphoblastoid cell viability, qHTS; series mostly up to 92.2 µM. Put shortly:
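Cells are seeded at 2500 per well and rested 5 hr at 37 C. Compounds are added across a concentration series for 24 hr at 37 C, after which ATP is quantified by luciferase luminescence.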

The nature of test [14]: Cell Viability - LYMP2-010 (AID 981).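 Also: cells exposed to compound for 24 hours at 37 °C; nearly all actives have a fitted effect of over 55% in size.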 Also: potency is read from the fitted curve at half-maximal effect. The settings on record: LYMP2-010 lymphoblastoid cell viability, qHTS; series mostly up to 92.2 µM. The method in brief:
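Steps: seed 2500 LYMP2-010 cells per well; incubate 5 hr at 37 C; add compound; incubate 24 hr at 37 C; add CellTiter-Glo, wait 30 min at room temperature; read luminescence. Concentration-response fitted to Hill equation for AC50.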

The nature of test [15]: Cell Viability - LYMP2-020 (AID 986).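 Also: cells exposed to compound for 24 h at 37 °C; nearly all actives have a fitted effect of over 55% in size.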 Also: potency is read from the fitted curve at half-maximal effect. The settings on record: series mostly up to 92.2 µM. Put shortly: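 Seed 2500 cells per well and incubate 5 hr at 37 C. Add compounds at a concentration series and incubate 24 hr at 37 C. Add CellTiter-Glo, wait 30 min at RT, read luminescence, and fit a Hill curve for AC50.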
The nature of test [16]: Cell Viability - LYMP2-022 (AID 987). Also: nearly all actives have a fitted effect of over 55% in size. Also: potency is read from the fitted curve at half-maximal effect. Particulars: LYMP2-022 lymphoblastoid cell viability; series mostly up to 92.2 µM. Put shortly: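 Cells were seeded at 2500 per well, rested 5 hr at 37 C, and treated with titrated compounds for 24 hr at 37 C. Cellular ATP was then quantified by luciferase luminescence, and AC50 values were derived from Hill-modelled concentration-response curves.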

Test [17] can be described thus: Cell Viability - LYMP2-024 (AID 988). Also: nearly all actives have a fitted effect of over 60% in size. Also: potency is read from the fitted curve at half-maximal effect. The settings on record: LYMP2-024 lymphoblastoid cell viability; series mostly up to 92.2 µM. The method in brief: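 qHTS cytotoxicity, human lymphoblastoid line, complete medium; 24 h cpd treatment, 37 C; CellTiter-Glo ATP luminescence readout; tetraoctylammonium bromide positive control; AC50 via Hill fit.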
The nature of test [18]: MultiTox-Fluor Cytotoxicity Assay - LYMP1-001 - Live Cells (AID 947). Also: potency is read from the fitted curve at half-maximal effect. Particulars: LYMP1-001 lymphoblastoid cells, live-cell protease fluorescence viability; series mostly up to 92.2 µM.
Test [19] deals with Peroxisome proliferator-activated receptor alpha (Homo sapiens) (UniProt Q07869). Briefly: qHTS assay for small molecule agonists of the peroxisome proliferator-activated receptor alpha (PPARalpha) signaling pathway (AID 651778). Also: % of control where 0% means no effect. Particulars: PathHunter PPARalpha complementation, chemiluminescence, 6 h; max response: stronger effect = higher value. Put shortly:
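Cells plated at 2,000/well and held overnight at 37 C, 5% CO2, then compound added by pin tool for 6 hr; after PathHunter detection reagent and 60 min at room temperature, chemiluminescence from enzyme complementation was read.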

Values without a mark were called inactive. Results filed as inconclusive are left out. The source made the active and inactive calls. Unless noted, calls follow the shape of the dose curve; as a rule, active = well fitted curve in the direction sought with a large enough effect; inconclusive = small, poorly fitted or top-dose-only effect, or another doubt; inactive = no such curve, though single readings can be large; an effect the other way counts as inactive or inconclusive.

Chain of Nuclear receptor ROR-gamma (Homo sapiens) (P51449 whole entry, looked up): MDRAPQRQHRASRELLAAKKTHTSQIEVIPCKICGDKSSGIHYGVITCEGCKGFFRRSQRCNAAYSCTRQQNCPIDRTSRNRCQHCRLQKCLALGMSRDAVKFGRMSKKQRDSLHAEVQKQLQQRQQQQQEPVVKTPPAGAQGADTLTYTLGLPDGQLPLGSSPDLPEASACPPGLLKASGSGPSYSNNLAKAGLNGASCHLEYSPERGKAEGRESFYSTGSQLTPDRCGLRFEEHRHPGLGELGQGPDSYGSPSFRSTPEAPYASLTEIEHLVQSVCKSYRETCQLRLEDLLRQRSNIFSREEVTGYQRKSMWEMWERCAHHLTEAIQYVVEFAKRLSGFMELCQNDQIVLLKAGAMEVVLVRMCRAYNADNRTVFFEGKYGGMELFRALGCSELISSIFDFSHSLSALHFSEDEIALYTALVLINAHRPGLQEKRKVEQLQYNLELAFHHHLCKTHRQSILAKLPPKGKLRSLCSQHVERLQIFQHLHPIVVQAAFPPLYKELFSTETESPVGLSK
Chain of Voltage-gated inwardly rectifying potassium channel KCNH2 (Homo sapiens) (Q12809 whole entry, looked up): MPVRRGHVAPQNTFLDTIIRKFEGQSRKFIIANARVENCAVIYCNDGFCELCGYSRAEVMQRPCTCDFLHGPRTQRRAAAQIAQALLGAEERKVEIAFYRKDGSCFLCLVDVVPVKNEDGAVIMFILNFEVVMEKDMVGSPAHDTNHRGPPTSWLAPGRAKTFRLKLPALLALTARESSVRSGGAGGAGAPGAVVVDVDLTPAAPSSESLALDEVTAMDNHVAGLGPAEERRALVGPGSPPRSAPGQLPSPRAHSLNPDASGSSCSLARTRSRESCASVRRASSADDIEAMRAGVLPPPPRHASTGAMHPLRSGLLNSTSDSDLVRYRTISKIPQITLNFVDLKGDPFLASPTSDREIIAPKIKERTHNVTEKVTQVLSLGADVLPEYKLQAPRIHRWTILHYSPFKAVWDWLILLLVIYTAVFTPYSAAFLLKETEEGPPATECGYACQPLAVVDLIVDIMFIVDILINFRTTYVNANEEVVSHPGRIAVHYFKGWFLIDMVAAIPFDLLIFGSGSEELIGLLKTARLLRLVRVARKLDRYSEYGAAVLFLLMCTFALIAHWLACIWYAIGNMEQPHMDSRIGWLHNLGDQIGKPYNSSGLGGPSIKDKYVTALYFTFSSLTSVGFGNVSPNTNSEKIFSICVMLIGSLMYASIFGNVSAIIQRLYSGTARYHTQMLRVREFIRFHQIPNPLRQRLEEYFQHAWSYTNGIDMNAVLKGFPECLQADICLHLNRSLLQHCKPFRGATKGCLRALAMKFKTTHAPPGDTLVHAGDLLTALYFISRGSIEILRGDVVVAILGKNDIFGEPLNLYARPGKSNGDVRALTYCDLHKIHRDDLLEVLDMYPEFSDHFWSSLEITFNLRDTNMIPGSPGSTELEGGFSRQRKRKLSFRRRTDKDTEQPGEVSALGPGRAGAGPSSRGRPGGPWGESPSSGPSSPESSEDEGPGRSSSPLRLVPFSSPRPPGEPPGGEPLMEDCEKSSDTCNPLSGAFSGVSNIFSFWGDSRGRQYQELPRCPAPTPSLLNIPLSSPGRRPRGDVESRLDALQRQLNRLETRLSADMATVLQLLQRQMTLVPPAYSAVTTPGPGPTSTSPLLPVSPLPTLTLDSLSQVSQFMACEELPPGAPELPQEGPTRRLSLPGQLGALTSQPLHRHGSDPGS
Chain of Peroxisome proliferator-activated receptor alpha (Homo sapiens) (Q07869 whole entry, looked up): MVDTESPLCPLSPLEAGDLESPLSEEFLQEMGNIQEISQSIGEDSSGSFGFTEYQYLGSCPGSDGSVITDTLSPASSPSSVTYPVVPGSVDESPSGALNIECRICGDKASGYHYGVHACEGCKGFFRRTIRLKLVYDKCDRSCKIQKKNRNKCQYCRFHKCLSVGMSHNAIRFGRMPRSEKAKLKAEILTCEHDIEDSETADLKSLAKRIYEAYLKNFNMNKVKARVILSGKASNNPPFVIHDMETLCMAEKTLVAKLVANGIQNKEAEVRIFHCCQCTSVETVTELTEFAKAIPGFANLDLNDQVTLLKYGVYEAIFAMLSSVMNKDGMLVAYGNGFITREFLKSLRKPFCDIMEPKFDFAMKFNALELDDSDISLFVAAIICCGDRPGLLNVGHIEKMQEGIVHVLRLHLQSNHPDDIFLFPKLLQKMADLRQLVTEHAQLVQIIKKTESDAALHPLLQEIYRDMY

For `ClC1=C(Cl)C2(Cl)C3C(Cl)C(Cl)CC3C1(Cl)C2(Cl)Cl` (configuration not stated), the Potency in [1] was more than 92 µM; in test [4] it was 35.5 µM (active); in [5], 37.6 µM (active); in test [6], 66.8 µM (active); in test [7], 50.1 µM (active). For the same compound, the Potency result in test [2] and in [3] was “inactive” in each case.
On to `Cc1ccc2ccccc2c1C`, for which, in [1], the Potency was more than 92 µM. For the same compound, the max response in [8] is 5.03%.
As to `Clc1ccc(C(c2ccc(Cl)cc2)C(Cl)Cl)cc1`, the outcome in test [9] was inactive. Also, the caspase-3 activation in test [10] was 87.3% (active). Also, the Potency was 15.8 µM (active) in test [11], 22.4 µM (active) in [4] and 37.6 µM (active) in test [5]. The Potency entry in [3], in test [12], in test [13], in test [14], in test [15] and in test [16] was “inactive” in each case. For the same compound, the Potency entry in test [17] was “inactive”.
On to `[CH3][Hg][Cl]`, for which the Potency was 31.7 µM (active) in test [1]; 39.8 µM (active) in [18]; 3.98 µM (active) in [3]; 7.94 µM (active) in [12]; 5.01 µM (active) in [13]; 1.58 µM (active) in test [14]. In addition, the Potency in test [15] is 2.51 µM (active); in test [16] it was 2.51 µM (active); in test [17], 2 µM (active); in test [4], 25.1 µM (active); in test [5] it was 6.68 µM (active); in [6] it was 10.6 µM (active). Further, the Potency in test [8] is 39.8 µM (active). The result in test [9] was inactive. Moreover, in test [19], the max response is -12.7%.
As for `[Cd+2].[Cl-].[Cl-]`, the compound was called inactive in test [9]. In addition, the caspase-3 activation in [10] is -2.46%. Also, the Potency entry in test [2], in test [11] and in [7] was “inactive” each time. In addition, the Potency in test [14] was 50.1 µM (active); in test [16], 39.8 µM (active); in test [5], 3.35 µM (active); in [6], 21.1 µM (active). Also, the max response in test [19] is -8.85%.
As to `O=[N+]([O-])C(Br)Br`, the result in test [9] was inactive. Besides, the Potency entry in test [2], in test [18], in test [11] and in test [7] was “inactive” in each case. Besides, the Potency in test [3] was 12.6 µM (active); in test [12], 10 µM (active); in [13], 20 µM (active); in test [14], 7.94 µM (active); in test [15], 12.6 µM (active); in test [16], 12.6 µM (active). Moreover, the Potency was 7.94 µM (active) in [17], 50.1 µM (active) in test [4], 18.8 µM (active) in test [5] and 18.8 µM (active) in test [6]. Moreover, the max response in test [8] is -25.4%.

(Values after PubChem BioAssay (NCATS).)
